# Compound activity as filed in PubChem.
# Six1-Eya2 inh = Six1/Eya2 interaction inhibition; Q15475+O00167; AlphaScreen GST-Six1/His-Eya2 binding, biochemical; stronger effect = lower value; activity change, % (test concentration not listed); 0.56% of 360,000 active; in the data active = activity change below about -65%; inconclusive = mostly about -30% to -63%; note: % is set by controls: 0 for no effect and ±100 for the full control effect
#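 Six1/Eya2 binding was read as AlphaScreen signal after compounds were pinned into GST-Six1 plus His-tagged Eya2 (5X stock 250/500 nM) in pH 8.0 Tris/NaCl/TCEP buffer, beads added, then incubated 1 h, 37 C, dark.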
# CtBP-E1A inh = blocks the CtBP interaction with E1A. AlphaScreen GST-E1A/His-CtBP binding, 1536-well; stronger effect = lower value. activity change, % (no concentration beside the values). 0.49% of 340,000 active; in the data active = activity change below about -65%; inconclusive = mostly about -30% to -63%; note: % is set by controls: 0 for no effect and ±100 for the full control effect
#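 Steps: dispense buffer (Tris pH 8.0, NaCl 300 mM, TCEP 1 mM, BSA, Tween 20); add 5X protein mix (GST-E1A, His-CtBP, 125 nM each); pin 23 nL compound; 2 h at 37 °C, dark; add 5X beads (50 ug/mL); 1 h; read.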
# HP1b binding inh = blocks HP1-beta chromodomain binding to methylated histone tails. P83916. AlphaScreen HP1-beta / biotin-H3K9me3 peptide binding. Potency, µM (doses to about 114 µM), inactives show at the top dose activity change, negative = inhibition, hits mostly inhibitors. 0.56% of 390,000 active. AID 540317; note: potency is the fitted concentration of half-maximal effect; nearly all actives have a fitted effect of over 70% in size
# Target sequence (P83916 whole entry, looked up): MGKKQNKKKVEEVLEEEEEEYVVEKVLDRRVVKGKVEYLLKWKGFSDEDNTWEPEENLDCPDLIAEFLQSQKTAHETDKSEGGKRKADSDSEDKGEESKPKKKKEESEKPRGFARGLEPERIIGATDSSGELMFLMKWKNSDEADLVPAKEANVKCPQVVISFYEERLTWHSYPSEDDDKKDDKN
#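 AlphaScreen: HP1-beta (50 nM) preformed 30 min with biotin-H3(1-18)K9me3 peptide (50 nM) in PBS pH 7.4, 0.01% Tween-20. Compound added for 30 min at RT, then streptavidin donor/nickel chelate acceptor beads (10 ug/mL) for 30 min.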
# JMJD2A Tudor inh = JMJD2A Tudor domain (human) inhibition. AlphaScreen JMJD2A-Tudor / H3K4me3 peptide binding. Potency, µM (top dose mostly 114 µM), inactives show at the top dose activity change, negative = inhibition, usual class: inhibitors. 4.4% of 390,000 active. AID 504339; note: potency is the fitted concentration of half-maximal effect; % is set by controls: 0 for no effect and ±100 for the full control effect; nearly all actives have a fitted effect of over 50% in size
# G9a block = inhibitors of human histone lysine methyltransferase G9a | Q96KQ7 | G9a H3K9 monomethylation, AlphaScreen, 2 h | Potency, µM (highest dose often 102 µM), for inactives: at the highest dose activity, negative = inhibition, hits mostly inhibitors | 8.8% of 350,000 active | AID 504332; note: potency is the fitted concentration of half-maximal effect; % is set by controls: 0 for no effect and ±100 for the full control effect; nearly all actives have a fitted effect of over 75% in size
# Target sequence (Q96KQ7 913-1193 limits assumed): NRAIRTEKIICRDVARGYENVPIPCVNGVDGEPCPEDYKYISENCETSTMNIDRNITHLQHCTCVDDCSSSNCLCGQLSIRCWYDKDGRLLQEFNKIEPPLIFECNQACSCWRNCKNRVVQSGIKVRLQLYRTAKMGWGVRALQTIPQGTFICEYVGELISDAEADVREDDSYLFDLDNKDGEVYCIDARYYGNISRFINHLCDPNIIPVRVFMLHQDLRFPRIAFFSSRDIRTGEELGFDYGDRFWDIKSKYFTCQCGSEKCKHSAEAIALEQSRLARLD
#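 Compounds were preincubated with 20 nM G9a for 15 min, after which biotinylated H3K9 peptide (500 nM) and SAM (20 uM) started a 2 h room-temperature reaction. Monomethylated product was quantified by antibody-based AlphaScreen chemiluminescence.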
# BAZ2B block = blocks human BAZ2B | AlphaScreen BAZ2B-H3K14Ac peptide displacement | Potency, µM (doses to about 114 µM), for inactives: at the highest dose activity change, negative = inhibition, most hits filed as inhibitors | 4.4% of 360,000 active; note: potency is the fitted concentration of half-maximal effect; % is set by controls: 0 for no effect and ±100 for the full control effect; nearly all actives have a fitted effect of over 60% in size
#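 AlphaScreen displacement: compounds (up to 110uM) incubated 30 min at room temperature with a preformed 50 nM BAZ2B/50 nM biotinylated H3K14Ac peptide complex in PBS pH 7.4 with Tween-20. Donor and acceptor beads at 10 ug/mL final added, 20 min light-protected before reading.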
# The depositor's hits bear a star; ? = inconclusive; / = no result shown; ! = not confirmed by another sample; [ ] = another dose, or the depositor's remark. The list is not random: actives were taken first. Their share in the collection is about 10%. Unless noted, calls come from the whole dose curve; as a rule, active = well fitted inhibition curve with a large enough effect; inconclusive = small, poorly fitted or top-dose-only effect; inactive = no such curve, though single readings can be large or run the other way.
SMILES,Six1-Eya2 inh,CtBP-E1A inh,HP1b binding inh,JMJD2A Tudor inh,G9a block,BAZ2B block
Cc1cc(C(=O)N2CCc3c([nH]c4ccccc34)C2c2cccc(Cl)c2)nn1C (centres undefined),-17,0,2%,?,40µM*,?
CC1(C)OC(=O)C2(Cc3ccccc3N3CCC(c4ccccc4)CC32)C(=O)O1 (centres undefined),/,/,-1%[57 µM],-9%[57.1 µM],/,/
CCOC(=O)C1CCCN(C(=O)c2nn(-c3ccc(C)cc3)c(=O)c3c2c2ccccc2n3C)C1 (centres undefined),/,/,30%,-14%,-20%[59 µM],/
COc1cc(/C=N/Nc2ccc(C(=O)O)cc2)cc(OC)c1OC,-10,0,45%,-7%,50µM*,-4%
CC(C)(C)OC(=O)N[C@@H](CCCCNC(=O)OCc1ccccc1)c1nnc([C@H](CCCCNC(=O)OCc2ccccc2)NC(=O)OC(C)(C)C)o1,4,/,27%,-25%,-5%[59 µM],3%
CN(Cc1ccccc1)Cc1c(O)ccc2ccccc12,19,-4,?,4µM*,8.9µM*,79µM*
Cc1ccc(NC(=O)Nc2nnc(SCC(=O)N3CCCCC3)s2)cc1,/,/,43%,-15%,14%[59 µM],-2%
CCCCCCC(=O)N(O)C1CC(=O)N(c2ccc(F)cc2)C1=O (centres undefined),0,3,35µM*,50µM*,/,-8%
O=C(NCc1ccco1)c1cc2nc(-c3cccs3)cc(C(F)(F)F)n2n1,-7,-13,16%,-9%,?,-8%
COc1cc(OC)cc(C(=O)N2CCN(C(=O)COc3ccccc3)CC2)c1,/,/,23%,6%,5%[59 µM],1%
CCN(CC(=O)NCc1ccc(Cl)cc1)C(=O)c1ccc(C#N)cc1,3,3,32%,-6%,40µM*,-6%
CCOC(=O)C1CCCN(C(=O)c2ccc3c(c2)N(Cc2ccccc2)C(=O)c2ccccc2S3(=O)=O)C1 (centres undefined),/,/,44%,-11%,4%[59 µM],?
Cc1cc(-c2ccccc2)nc2cc(C(N)=O)nn12,-2,?,23%,-17%,28µM*,-15%
CC(Cc1cccc(C(F)(F)F)c1)NCCOC(=O)c1ccccc1 (centres undefined),6,6,31%,-1%,13µM*!,0%
Cc1ccc(-n2ncc(C(=O)NCCCN3CCN(C)CC3)c2C2CCN(C(=O)OC(C)(C)C)CC2)cc1,/,/,33%,-1%,-25%[59 µM],7%[57.1 µM]
CC(=O)N1CCC2(CCCN(C(c3ccccc3)c3ccccc3)C2)CC1,/,/,/,/,2%[12.7 µM],/
O=C(c1cnccn1)N1CCc2c([nH]c3ccccc23)C1c1cccc(Cl)c1 (centres undefined),-14,-6,4%,?,?,?
COc1cc2c(s1)c1cnn(Cc3ccccc3F)c(=O)c1n2C,/,/,/,-30%,/,/
C=CCNCC(O)COc1ccc(C(C)=O)cc1OC (centres undefined),-2,7,71µM*,2µM*,/,50µM*
CCOc1ccc(S(=O)(=O)Nc2ccc3c(c2)c(C(C)=O)c(C)n3S(=O)(=O)c2ccc(OCC)cc2)cc1,/,/,16%,-24%,?,-9%
Cc1ccc2sc(N(Cc3cccnc3)C(=O)CCOc3ccccc3)nc2c1C,/,/,30%,-4%,9%[59 µM],-3%
COc1cc2ncnc(NCc3cccc(Cl)c3)c2cc1OC,-9,-10,29%,-4%,40µM*,-4%
CC(C)(C)OC(=O)N[C@@H](CC(=O)OCc1ccccc1)C(=O)O,8,6,10%,50µM*,-31%,7%
Cc1ccc(S(=O)(=O)N2CC(=NO)C2)cc1,2,9,36%,-6%,45µM*,-4%
COc1ccc(/C=N/Nc2nn3cnnc3c3ccccc23)cc1,?,-74*,13%,-8%,-31%,15%
SMILES,Six1-Eya2 inh,CtBP-E1A inh,HP1b binding inh,JMJD2A Tudor inh,G9a block,BAZ2B block
COc1ccc(N2C(=O)CC(Sc3nc4ccccc4s3)C2=O)cc1 (centres undefined),1,6,41%,-3%,25µM*,-21%
COc1ccc(N2CCN(Cc3cc4c(cc3Br)OCCO4)CC2)cc1,?,-27,?,22µM*,28µM*,13µM*
O=C(O)c1ccc(N/N=C/c2ccc(F)c(F)c2)cc1,-1,1,6%,-35%,4.5µM*,-30%
COc1ccccc1/C=N/NC(=O)c1c(-c2ccccc2)noc1C,1,1,27%,-16%,10%[12.7 µM],28%
Cc1ccc(-n2c(CCC(=O)O)ccc2-c2cccs2)cc1Cl,/,/,1%,?,13µM*,?
CCCc1cc(N2CCN(c3ccccc3F)CC2)n2cnnc2n1,/,/,42%,-10%,11%[59 µM],-3%
CCN1CCN(c2cc(C)c3cc(NC(=O)c4ccc5c(c4)OCO5)ccc3n2)CC1,-25,-4,25%,-30%,-11%,14%
CCCCn1nnc(NC(=S)NC(=O)c2cccs2)n1,2,8,-27%,?,10µM*,-3%
COCCN(C(=O)CSc1nc2ccc(C)cc2[nH]1)c1c(N)n(Cc2ccccc2)c(=O)[nH]c1=O,4,2,22%,-16%,?,-8%
COc1ccc(N2C(=O)[C@@H]3[C@H](C2=O)[C@H]2C=CC=NN2[C@@H]3C(=O)Nc2ccc(Cl)cc2)cc1,-3,-6,-6%,?,7.1µM*,-33%
CCc1c(C)nc2nc(NC(C)=O)[nH]n2c1=O,-2,1,14%,-28%,?,-10%
COc1ccc(N2CCN(c3ncnc4c3[nH]c3ccccc34)CC2)cc1,-26,-21,-13%,50µM*,13µM*,?
Cc1onc(-c2ccccc2)c1C(=O)NC(=S)NNC(=O)c1cc(-c2ccc(F)cc2)n[nH]1,-11,-1,12%,-18%,50µM*,-6%
O=[N+]([O-])c1ccc(S(=O)(=O)N/N=C/c2ccsc2)cc1,-1,9,33%,-15%,45µM*,?
Cc1ccc(C2Nc3cc(C)c(C)cc3-n3c(-c4ccccc4)c4c(=O)n(C)c(=O)n(C)c4c32)o1 (centres undefined),/,/,32%,-12%,-20%[59 µM],4%
COCCNC(=O)NC(=O)CSc1nc(C)c(C)c(C)n1,20,-6,45%,9%,45µM*,-1%
COC(=O)c1cc(=O)n(-c2ccc(F)cc2)c(=Nc2ccc(F)cc2)s1,2,-9,-14%,?,40µM*,?
CCOC(=O)c1c(C)oc2nc(C)nc(NCCc3ccc(OCC)cc3)c12,/,/,52%,16%,-28%[59 µM],-2%[57.1 µM]
Nn1nnc2ccccc21,5,-19,48%,-17%,41%[59 µM],3%
O=C(COc1ccc(Cl)cc1Cl)NNC(=S)NC(=O)c1ccco1,2,1,?,?,7.9µM*,-2%
COc1ccc(NC(=O)C(=O)NCCc2csc(-c3ccc(Cl)cc3)n2)cc1,/,/,11%,-11%,7%[59 µM],5%
